Assay results from PubChem BioAssay (Tox21).
Inconclusive results are not listed. Activity calls are given as the source filed them. Unless noted, calls follow the shape of the full dose curve.

What was measured:
[1] = target: Acetylcholinesterase (Homo sapiens) (UniProt P22303); experiment: Acetylcholinesterase (AChE) small molecule antagonists: colormetric cell-based qHTS assay (AID 1347395); also: nearly all actives have a fitted effect of over 30% in size; also: potency is read from the fitted curve at half-maximal effect
Procedure, shortened: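 Endogenous AChE of human neuroblastoma SH-SY5Y cells was measured with an Ellman-type DTNB/acetylthiocholine mix. Compound pretreatment lasted 30 min at 37 C; substrate reaction ran 90 min at 37 C.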

[2] = target: Acetylcholinesterase (Homo sapiens) (UniProt P22303); experiment: Acetylcholinesterase (AChE) small molecule antagonists: enzyme-based qHTS assay (AID 1347397); details: Potency: AChE enzyme activity inhibition; outcome: AChE enzyme activity inhibition; also: nearly all actives have a fitted effect of over 55% in size; also: potency is read from the fitted curve at half-maximal effect
Procedure, shortened: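 rhAChE 50 mU/mL (dispensed) + cpd or DMSO, 30 min RT; add DTNB/acetylthiocholine cocktail, 10 min RT; colorimetric thiocholine readout. qHTS, 1536-well format.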

[3] = target: Acetylcholinesterase (Homo sapiens) (UniProt P22303); experiment: Acetylcholinesterase (AChE) small molecule antagonists: fluorescence cell-based qHTS assay (AID 1347398); details: Potency: AChE activity; outcome: AChE activity; also: nearly all actives have a fitted effect of over 50% in size; also: potency is read from the fitted curve at half-maximal effect
Procedure, shortened: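 Read-out is Thiolite Green fluorescence at Ex/Em = 490/520 nm, formed by reaction with thiocholine released when cellular AChE in SH-SY5Y cells hydrolyzes acetylthiocholine. Compounds were preincubated 30 min at 37 C before substrate.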

[4] = target: Acetylcholinesterase (Homo sapiens) (UniProt P22303); experiment: Acetylcholinesterase (AChE) small molecule antagonists: enzyme-based qHTS assay with human liver microsomes (AID 1347399); details: Potency: qHTS inhibition; outcome: qHTS inhibition; also: nearly all actives have a fitted effect of over 60% in size; also: potency is read from the fitted curve at half-maximal effect
Procedure, shortened: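 Recombinant human AChE (50 mU/mL in the enzyme mix) and human liver microsomes (0.25 mg/mL final) were preincubated with compound and NADPH (0.25 mg/mL final) for 30 min at 37 C. Acetylthiocholine/DTNB was then added; thiocholine was read colorimetrically after 10 min at room temperature.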

[5] = target: Glucocorticoid receptor (Homo sapiens) (UniProt P04150); experiment: qHTS assay to identify small molecule antagonists of the glucocorticoid receptor (GR) signaling pathway (AID 720692; active = well fitted inhibition curve with a large enough effect in the signal ratio in the repeat runs, not every such curve was filed as active; the % refers to the signal ratio)
Procedure, shortened: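 Fluorescence from cleaved LiveBLAzer B/G FRET substrate reports GRE-driven beta-lactamase in HeLa cells; compounds are tested against 5 nM dexamethasone (final) over 18 h at 37 C, substrate incubation 2 h at room temperature.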

[6] = target: Aromatase (Homo sapiens) (UniProt P11511); experiment: qHTS assay to identify aromatase inhibitors (AID 743083; active = well fitted curve in the direction sought with a large enough effect in the repeat runs; an effect the other way counts as inactive or inconclusive; also: series mostly up to about 70 µM; nearly all actives have a fitted effect of over 55% in size)
[7] = target: Aryl hydrocarbon receptor (Homo sapiens) (UniProt P35869); experiment: qHTS assay to identify small molecule that activate the aryl hydrocarbon receptor (AhR) signaling pathway (AID 743085; active = well fitted curve in the direction sought with a large enough effect in the repeat runs; an effect the other way counts as inactive or inconclusive;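 also: HG2L7.5c1 human HepG2 liver cells with stably integrated DRE-driven firefly reporter; series mostly up to about 70 µM; nearly all actives have a fitted effect of over 15% in size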)
Procedure, shortened: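 Steps: seed HepG2-AhR-luc cells; allow 5 h at 37C; pin-transfer test compound or vehicle; incubate 24 h at 37C; add viability dye (30 min, 37C) and read fluorescence; add luciferase substrate (30 min, RT) and read luminescence.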
% is scaled to controls: 0 for no effect and ±100 for the full control effect.

Acetylcholinesterase (Homo sapiens), sequence (P22303 whole entry, looked up): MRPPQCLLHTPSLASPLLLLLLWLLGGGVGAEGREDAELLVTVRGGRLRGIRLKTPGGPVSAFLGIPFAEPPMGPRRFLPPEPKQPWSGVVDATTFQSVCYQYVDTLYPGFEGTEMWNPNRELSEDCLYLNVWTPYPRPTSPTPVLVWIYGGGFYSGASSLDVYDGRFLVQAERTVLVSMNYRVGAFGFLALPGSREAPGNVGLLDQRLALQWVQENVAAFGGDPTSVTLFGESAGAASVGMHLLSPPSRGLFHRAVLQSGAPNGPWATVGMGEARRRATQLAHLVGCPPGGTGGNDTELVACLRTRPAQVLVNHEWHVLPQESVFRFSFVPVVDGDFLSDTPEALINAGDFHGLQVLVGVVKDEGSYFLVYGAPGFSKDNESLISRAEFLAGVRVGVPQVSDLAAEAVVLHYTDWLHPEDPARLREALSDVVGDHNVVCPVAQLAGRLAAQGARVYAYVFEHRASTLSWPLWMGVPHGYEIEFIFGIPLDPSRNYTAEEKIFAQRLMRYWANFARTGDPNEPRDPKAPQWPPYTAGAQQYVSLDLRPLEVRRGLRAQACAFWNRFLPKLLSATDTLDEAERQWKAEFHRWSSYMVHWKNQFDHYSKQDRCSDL
Aromatase (Homo sapiens), sequence (P11511 whole entry, looked up): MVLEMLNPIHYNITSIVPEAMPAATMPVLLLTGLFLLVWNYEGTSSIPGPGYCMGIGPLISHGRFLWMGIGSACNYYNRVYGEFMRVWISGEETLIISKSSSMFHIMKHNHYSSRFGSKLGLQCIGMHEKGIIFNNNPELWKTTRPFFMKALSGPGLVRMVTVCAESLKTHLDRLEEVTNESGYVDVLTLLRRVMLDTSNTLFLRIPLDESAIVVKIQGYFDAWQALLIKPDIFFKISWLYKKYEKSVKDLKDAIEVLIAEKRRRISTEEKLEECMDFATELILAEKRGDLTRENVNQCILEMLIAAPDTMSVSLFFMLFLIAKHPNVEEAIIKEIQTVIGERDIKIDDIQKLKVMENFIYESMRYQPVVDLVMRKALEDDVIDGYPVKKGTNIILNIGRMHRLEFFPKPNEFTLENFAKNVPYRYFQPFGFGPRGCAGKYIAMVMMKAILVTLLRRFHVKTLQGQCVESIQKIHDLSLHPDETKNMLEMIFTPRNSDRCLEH
Aryl hydrocarbon receptor (Homo sapiens), sequence (P35869 whole entry, looked up): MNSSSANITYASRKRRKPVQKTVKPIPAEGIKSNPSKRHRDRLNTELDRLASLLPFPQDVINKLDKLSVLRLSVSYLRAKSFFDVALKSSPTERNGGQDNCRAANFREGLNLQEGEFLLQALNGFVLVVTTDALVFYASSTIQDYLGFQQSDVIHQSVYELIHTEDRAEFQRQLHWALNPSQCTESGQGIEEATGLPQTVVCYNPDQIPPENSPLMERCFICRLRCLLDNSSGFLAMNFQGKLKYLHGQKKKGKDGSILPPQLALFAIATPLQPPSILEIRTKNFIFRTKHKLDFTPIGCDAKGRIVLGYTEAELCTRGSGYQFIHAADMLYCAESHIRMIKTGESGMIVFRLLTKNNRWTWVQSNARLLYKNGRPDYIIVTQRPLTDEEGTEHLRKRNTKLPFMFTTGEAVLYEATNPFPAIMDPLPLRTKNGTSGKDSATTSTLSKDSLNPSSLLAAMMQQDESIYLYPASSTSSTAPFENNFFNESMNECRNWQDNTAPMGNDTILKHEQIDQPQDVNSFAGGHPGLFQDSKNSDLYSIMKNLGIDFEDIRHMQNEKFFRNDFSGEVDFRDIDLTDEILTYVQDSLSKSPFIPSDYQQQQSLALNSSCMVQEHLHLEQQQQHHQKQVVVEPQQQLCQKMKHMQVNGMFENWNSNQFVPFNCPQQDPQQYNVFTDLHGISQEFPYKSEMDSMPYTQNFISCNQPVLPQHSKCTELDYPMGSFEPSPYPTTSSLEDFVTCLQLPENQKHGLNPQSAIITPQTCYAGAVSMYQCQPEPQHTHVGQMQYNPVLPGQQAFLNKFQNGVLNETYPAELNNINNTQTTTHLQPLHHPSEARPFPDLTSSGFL
Glucocorticoid receptor (Homo sapiens), sequence (P04150 whole entry, looked up): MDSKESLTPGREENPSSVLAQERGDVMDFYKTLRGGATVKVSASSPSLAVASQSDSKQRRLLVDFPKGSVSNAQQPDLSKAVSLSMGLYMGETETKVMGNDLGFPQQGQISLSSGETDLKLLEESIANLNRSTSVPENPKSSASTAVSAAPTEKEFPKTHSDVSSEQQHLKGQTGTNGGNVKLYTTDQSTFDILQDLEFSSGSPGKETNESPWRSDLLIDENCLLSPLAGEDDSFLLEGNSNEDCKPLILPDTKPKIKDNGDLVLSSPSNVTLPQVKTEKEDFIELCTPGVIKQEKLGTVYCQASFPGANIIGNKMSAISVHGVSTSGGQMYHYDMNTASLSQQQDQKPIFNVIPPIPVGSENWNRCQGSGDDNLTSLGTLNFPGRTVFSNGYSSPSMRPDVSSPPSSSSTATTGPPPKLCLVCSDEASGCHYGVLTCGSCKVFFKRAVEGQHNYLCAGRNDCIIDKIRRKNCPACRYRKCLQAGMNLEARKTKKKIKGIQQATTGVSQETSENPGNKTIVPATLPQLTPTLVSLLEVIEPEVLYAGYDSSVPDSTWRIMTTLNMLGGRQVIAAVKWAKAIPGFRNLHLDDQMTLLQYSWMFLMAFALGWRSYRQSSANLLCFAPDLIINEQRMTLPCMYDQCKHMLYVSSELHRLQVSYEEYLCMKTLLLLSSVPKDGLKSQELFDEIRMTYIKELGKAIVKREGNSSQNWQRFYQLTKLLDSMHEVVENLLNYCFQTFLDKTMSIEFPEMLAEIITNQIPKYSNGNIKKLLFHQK

CC(C)(C)OC(=O)N1C[C@@H](F)C[C@H]1C(=O)O
inactive: Potency [1] | Potency [2] | Potency [3] | Potency [4]

NC(=O)c1ncn([C@@H]2O[C@H](CO)[C@@H](O)[C@H]2O)c1N
inactive: Potency [1] | Potency [2] | Potency [3] | Potency [4]

CC(=O)Nc1ccc(S(N)(=O)=O)cc1
inactive: Potency [1] | Potency [2] | Potency [3] | Potency [4]

OC[C@@H](O)[C@@H](O)CO
inactive: Potency [1] | Potency [2] | Potency [3] | Potency [4]

CCCCC/C=C/CC1CC(=O)OC1=O (configuration not stated)
inactive: Potency [1] | Potency [2] | Potency [3] | Potency [4]

Cc1ccc2sc3cccc(C)c3c2c1
inactive: Potency [1] | Potency [2] | Potency [3] | Potency [4]

ON(Cc1ccccc1)Cc1ccccc1
inactive: Potency [1] | Potency [2] | Potency [3] | Potency [4]

CCC/C=C/CO
inactive: Potency [1] | Potency [2] | Potency [3] | Potency [4]

NCCCNCCSP(=O)(O)O
inactive: activity, negative = inhibition [1] 2.88% [at 10.5 µM] | activity change, negative = inhibition [2] -0.97% [at 10.5 µM] | activity change, negative = inhibition [3] 1.49% [at 10.5 µM] | activity change, negative = inhibition [4] 5.32% [at 10.5 µM]

CCOCCOCCOC(C)=O
inactive: Potency [1] | Potency [2] | Potency [3] | Potency [4]

CC(=O)OCC(=O)[C@@]1(OC(C)=O)[C@@H](C)C[C@H]2[C@@H]3C[C@H](F)C4=CC(=O)C=C[C@]4(C)[C@@]3(F)[C@@H](O)C[C@@]21C
inactive: Potency [1] | Potency [2] | Potency [3] | Potency [4]

C[C@H](CN1CCCC1)C(=O)c1ccc(C(F)(F)F)cc1
inactive: Potency [1] | Potency [2] | Potency [3] | Potency [4]

C1=CCC2CC=CC2C1 (configuration not stated)
inactive: Potency [1] | Potency [2] | Potency [3] | Potency [4]

CCCC1CCCC(=O)O1 (configuration not stated)
inactive: Potency [1] | Potency [2] | Potency [3] | Potency [4]

O=C(O)[C@@H]1[C@H]2C[C@H]3c4[nH]c5ccccc5c4CCN3C[C@@H]2CC[C@@H]1O
inactive: Potency [1] | Potency [2] | Potency [3] | Potency [4]

NCC[C@H](O)C(=O)N[C@@H]1C[C@H](N)[C@@H](O[C@H]2O[C@H](CN)[C@@H](O)[C@H](O)[C@H]2O)[C@H](O)[C@H]1O[C@H]1O[C@H](CO)[C@@H](O)[C@H](N)[C@H]1O
inactive: activity, negative = inhibition [1] -3.35% [at 0.435 µM] | activity change, negative = inhibition [2] 0.773% [at 0.435 µM] | activity change, negative = inhibition [3] 5.79% [at 0.439 µM] | activity change, negative = inhibition [4] -1.18% [at 0.435 µM]

COC(C)=O
inactive: Potency [1] | Potency [2] | Potency [3] | Potency [4]

CCCCOC(=O)C(C)CC (configuration not stated)
inactive: Potency [1] | Potency [2] | Potency [3] | Potency [4]

Cc1c(C)c2c(c(C)c1OC(=O)CCC(=O)O)CC[C@@](C)(CCC[C@H](C)CCC[C@H](C)CCCC(C)C)O2
inactive: Potency [1] | Potency [2] | Potency [3] | Potency [4]

COc1c(N2CCNC(C)C2)c(F)cc2c(=O)c(C(=O)O)cn(C3CC3)c12 (configuration not stated)
inactive: Potency [1] | Potency [2] | Potency [3] | Potency [4]

CN(C1CCCCC1)S(=O)(=O)c1ccccc1N
inactive: Potency [1] | Potency [2] | Potency [3] | Potency [4]

OCCC(O)CO (configuration not stated)
inactive: Potency [1] | Potency [2] | Potency [3] | Potency [4]

Cc1cc2c(cc1CC(=O)c1sccc1S(=O)(=O)Nc1onc(C)c1Cl)OCO2
inactive: Potency [1] | Potency [2] | Potency [3] | Potency [4]

CCC(=O)/C=C/c1ccc(OC)cc1
inactive: Potency [1] | Potency [2] | Potency [3] | Potency [4]

O=C(O)Cc1ccc(OCCNC[C@H](O)c2ccccc2)cc1
inactive: Potency [1] | Potency [2] | Potency [3] | Potency [4]

Nc1cccc2c(=O)[nH][nH]c(=O)c12
inactive: Potency [1] | Potency [2] | Potency [3] | Potency [4]

CCC(C)(C)C1CCC(=O)CC1
inactive: Potency [1] | Potency [2] | Potency [3] | Potency [4]

O=C1OC(CN2CCOCC2)CN1/N=C/c1ccc([N+](=O)[O-])o1 (configuration not stated)
inactive: Potency [1] | Potency [2] | Potency [3] | Potency [4]

CC/C=C\C/C=C\C/C=C\CCCCCCCC(=O)OC
inactive: Potency [1] | Potency [2] | Potency [4]

C/C=C/C(=O)C1=C(C)C=CCC1(C)C
inactive: Potency [1] | Potency [2] | Potency [3] | Potency [4]

OCCN1CCN(CCCN2c3ccccc3Sc3ccc(Cl)cc32)CC1
inactive: Potency [1] | Potency [2] | Potency [4]

COC(=O)c1cc(Cl)cc(Cl)c1
inactive: Potency [1] | Potency [2] | Potency [3] | Potency [4]

C=CCN1C[C@H](C(=O)N(CCCN(C)C)C(=O)NCC)C[C@@H]2c3cccc4[nH]cc(c34)C[C@H]21
inactive: Potency [2] | Potency [4]
active: Potency [1] 34.7 µM

CN(C)CCCOc1nn(Cc2ccccc2)c2ccccc12
inactive: Potency [1] | Potency [2] | Potency [4]

Nc1ccc(S(=O)(=O)O)c(N)c1
inactive: Potency [1] | Potency [2] | Potency [4]

O=CC(=O)c1ccccc1
active: Potency [1] 2 µM | Potency [2] 5.03 µM | Potency [3] 283 nM | Potency [4] 35.6 µM

CC(C)=CCCC(C)C=O (configuration not stated)
inactive: Potency [1] | Potency [2] | Potency [4]

C=C(C)C1CC=C(C)C(O)C1 (configuration not stated)
inactive: Potency [1] | Potency [2] | Potency [4]

CC(CO)(CO)[N+](=O)[O-]
inactive: Potency [5] | Potency [6] | Potency [1] | Potency [2] | Potency [3] | Potency [4]

Cc1cc(C)c(N)cc1C
inactive: Potency [6] | outcome [7] | Potency [1] | Potency [2] | Potency [3] | Potency [4]
